Each structure is given as a SMILES string. Where a name gives a salt, the structure may show the parent alone.

The test system of this test is Danio rerio larvae (5 dpf). The test is described as follows: optomotor response to blue moving lines, difference vs DMSO (percentage points (treated minus DMSO)); higher = more of the behaviour than the DMSO vehicle control. To be noted: 10 µM; exposure time: 3 h pre-incubation + 3 h imaging. As to the method: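 5-dpf wild-type zebrafish larvae were imaged in 96-well plates. They were treated with 190 Tocris FDA-approved drugs at 10 µM (1 µl/ml DMSO) for 3 h before and 3 h during imaging at 28.5 °C, 48 larvae per drug. Automated image analysis gave % time moving and optomotor responses. Values are drug group mean minus DMSO vehicle mean (n=844), in percentage points, for 10 behaviours.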
As to `CCOC(=O)N1CCC(=C2c3ccc(Cl)cc3CCc3cccnc32)CC1` [Loratidine], the “optomotor response to blue moving lines” value was found to be 6.09.

Regarding `C[C@]12CCC(=O)C=C1CC[C@@H]1[C@@H]2[C@@H](O)C[C@@]2(C)[C@H]1CC[C@]2(O)C(=O)CO` [Hydrocortisone], the “optomotor response to blue moving lines” value is 8.43.

Turning to `CCCCc1nc(Cl)c(CO)n1Cc1ccc(-c2ccccc2-c2nnn[nH]2)cc1` [Losartan potassium], the “optomotor response to blue moving lines” value is -6.92.

For `COc1ccc(Cl)cc1C(=O)NCCc1ccc(S(=O)(=O)NC(=O)NC2CCCCC2)cc1` [Glibenclamide], the “optomotor response to blue moving lines” value came out at 1.29.

For the molecule `CN1CC[C@@H](NC(=O)Nc2ccc(C#N)cc2)C[C@@H]1c1nc2ccccc2[nH]1`, the “optomotor response to blue moving lines” value was 3.76.

Turning to `CCc1c2c(nc3ccc(OC(=O)N4CCC(N5CCCCC5)CC4)cc13)-c1cc3c(c(=O)n1C2)COC(=O)[C@]3(O)CC`, the “optomotor response to blue moving lines” value is 1.97.

For the molecule `Clc1ccc2nsnc2c1NC1=NCCN1` [Tizanidine hydrochloride], the “optomotor response to blue moving lines” value came to 3.61.

Regarding `CC(C)(C(=O)c1cccnc1)c1cccnc1` [Metyrapone], the “optomotor response to blue moving lines” value was -8.19.

Turning to `C[C@H]1C[C@@H]2[C@H]([C@@H](O)C[C@@]3(C)[C@H]2CC[C@]3(O)C(=O)CO)[C@@]2(C)C=CC(=O)C=C12` [Methylprednisolone], the “optomotor response to blue moving lines” value worked out at 10.6.

On to `CC(C)n1c(/C=C/C(O)CC(O)CC(=O)O)c(-c2ccc(F)cc2)c2ccccc21` (stereo not given) [Fluvastatin sodium], for which the “optomotor response to blue moving lines” value is -4.94.

Regarding `CNC(=O)c1ccccc1Sc1ccc2c(/C=C/c3ccccn3)n[nH]c2c1` [Axitinib], the “optomotor response to blue moving lines” value came to 13.5.

For the molecule `O=C(NCC1CCCCN1)c1cc(OCC(F)(F)F)ccc1OCC(F)(F)F` (stereo not given) [Flecainide acetate], the “optomotor response to blue moving lines” value was 9.21.

As to `Cc1cc(C2CCCCC2)n(O)c(=O)c1` [Ciclopirox], the “optomotor response to blue moving lines” value was -8.77.

With `CC(=O)S[C@@H]1CC2=CC(=O)CC[C@]2(C)[C@H]2CC[C@@]3(C)[C@@H](CC[C@@]34CCC(=O)O4)[C@H]12` [Spironolactone], the “optomotor response to blue moving lines” value was determined as 1.86.

In the case of `CCOC(=O)[C@H](CCc1ccccc1)N[C@@H](C)C(=O)N1[C@H](C(=O)O)C[C@@H]2CCC[C@@H]21` [Ramipril], the “optomotor response to blue moving lines” value is 4.54.

Turning to `CN(C)CCC[C@@]1(c2ccc(F)cc2)OCc2cc(C#N)ccc21` [Escitalopram oxalate], the “optomotor response to blue moving lines” value worked out at 1.97.

As for `CN1CC2c3ccccc3Oc3ccc(Cl)cc3C2C1` (stereo not given) [Asenapine maleate], the “optomotor response to blue moving lines” value is -10.

As to `N[C@@H]1[C@H]2CN(c3nc4c(cc3F)c(=O)c(C(=O)O)cn4-c3ccc(F)cc3F)C[C@@H]12` [Trovafloxacin mesylate], the “optomotor response to blue moving lines” value came to 14.1.

For the molecule `NC(=O)OCC(COC(N)=O)c1ccccc1` [Felbamate], the “optomotor response to blue moving lines” value is -1.4.

Regarding `Nc1nc(NC2CC2)c2ncn([C@H]3C=C[C@@H](CO)C3)c2n1` [Abacavir hemisulfate], the “optomotor response to blue moving lines” value was 2.71.

Take `CN/C(=N\CCSCc1nc[nH]c1C)NC#N` [Cimetidine]: the “optomotor response to blue moving lines” value worked out at 4.9.

As to `CCOC(=O)[C@H](CCc1ccccc1)N[C@H]1CCc2ccccc2N(CC(=O)O)C1=O` [Benazepril hydrochloride], the “optomotor response to blue moving lines” value is 5.7.

Regarding `OC(c1cc(C(F)(F)F)nc2c(C(F)(F)F)cccc12)C1CCCCN1` (stereo not given) [Mefloquine hydrochloride], the “optomotor response to blue moving lines” value was determined as 10.8.

Take `CO[C@H]1/C=C/O[C@@]2(C)Oc3c(C)c(O)c4c(O)c(c5c(nc6cc(C)ccn65)c4c3C2=O)NC(=O)/C(C)=C\C=C\[C@H](C)[C@H](O)[C@@H](C)[C@@H](O)[C@@H](C)[C@H](OC(C)=O)[C@@H]1C` [Rifaximin]: the “optomotor response to blue moving lines” value stood at 9.62.

As to `COc1cc([C@@H]2c3cc4c(cc3[C@@H](O[C@@H]3O[C@@H]5CO[C@@H](C)O[C@H]5[C@H](O)[C@H]3O)[C@H]3COC(=O)[C@H]23)OCO4)cc(OC)c1O` [Etoposide], the “optomotor response to blue moving lines” value is 6.33.

As to `O=C(O)c1cc(/N=N/c2ccc(S(=O)(=O)Nc3ccccn3)cc2)ccc1O` [Sulfasalazine], the “optomotor response to blue moving lines” value was -4.22.

`OCCN(CCO)c1nc(N2CCCCC2)c2nc(N(CCO)CCO)nc(N3CCCCC3)c2n1` [Dipyridamole]: the “optomotor response to blue moving lines” value was -5.39.

As for `CN(C)C(=N)NC(=N)N` [Metformin hydrochloride], the “optomotor response to blue moving lines” value is 22.6.

Take `Cc1ccc(-c2cc(C(F)(F)F)nn2-c2ccc(S(N)(=O)=O)cc2)cc1` [Celecoxib]: the “optomotor response to blue moving lines” value is -3.07.

As for `CC(=O)O[C@]1(C(C)=O)CC[C@H]2[C@@H]3C=C(C)C4=CC(=O)CC[C@]4(C)[C@H]3CC[C@@]21C` [Megestrol Acetate], the “optomotor response to blue moving lines” value is -7.55.

For `OC(CNCC(O)C1CCc2cc(F)ccc2O1)C1CCc2cc(F)ccc2O1` (stereo not given) [Nebivolol hydrochloride], the “optomotor response to blue moving lines” value was -16.6.

With `CN1CC(=O)N2[C@H](c3ccc4c(c3)OCO4)c3[nH]c4ccccc4c3C[C@@H]2C1=O` [Tadalafil], the “optomotor response to blue moving lines” value was -3.81.

In the case of `CC(C)(C#N)c1cc(Cn2cncn2)cc(C(C)(C)C#N)c1` [Anastrozole], the “optomotor response to blue moving lines” value is -5.16.

`CC#C[C@]1(O)CC[C@H]2[C@@H]3CCC4=CC(=O)CCC4=C3[C@@H](c3ccc(N(C)C)cc3)C[C@@]21C` [Mifepristone]: the “optomotor response to blue moving lines” value was 11.

Consider `C[C@H](Cc1cc2c(c(C(N)=O)c1)N(CCCO)CC2)NCCOc1ccccc1OCC(F)(F)F` [Silodosin], for which the “optomotor response to blue moving lines” value is 15.7.

For the molecule `C[C@]12CC[C@@H]3c4ccc(O)cc4C[C@@H](CCCCCCCCC[S+]([O-])CCCC(F)(F)C(F)(F)F)[C@H]3[C@@H]1CC[C@@H]2O` (stereo not given in full), the “optomotor response to blue moving lines” value was 6.07.

Regarding `C#C[C@]1(O)CC[C@H]2[C@@H]3CCC4=CC(=O)CC[C@@H]4[C@H]3CC[C@@]21CC` [Levonorgestrel], the “optomotor response to blue moving lines” value came to 19.5.

Regarding `Nc1ncn([C@H]2C[C@H](O)[C@@H](CO)O2)c(=O)n1` [Decitabine], the “optomotor response to blue moving lines” value was -0.954.

Regarding `CCCCNc1cc(C(=O)O)cc(S(N)(=O)=O)c1Oc1ccccc1` [Bumetanide], the “optomotor response to blue moving lines” value was 3.8.

On to `OCCOCCN1CCN(C2=Nc3ccccc3Sc3ccccc32)CC1` [Quetiapine hemifumarate], for which the “optomotor response to blue moving lines” value is 19.9.

The values above are taken from the supplement of paper PMC9023506.
